Reference: PubChem BioAssay (NCI)
Several values for one entry are separate records, joined by “and”; a condition that tells them apart may be missing. Identical values can stand only once. The panel holds about 83,000 compounds, 20% with a hit somewhere; the sample as a whole holds those more often.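 Compound tested at a single concentration for 48 hours in 96-well plates; a percent growth value below 10 was scored as active.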 Activity calls are given as the source filed them.

Each molecule was assayed on MDA-MB-468 breast (assay: NCI-60 one-dose screen, 48 h (100 = growth as untreated, 0 = no growth, -100 = all killed)). Details: 10 µM unless noted.

Question: Which growth does the source give for `Cc1c(Cc2ccccc2)c(=O)oc2c(C)c(OCC(=O)n3nc(C#N)cc3N)ccc12` here?
Answer: 114% (inactive)

Question: `Cc1ccc(-c2c3c(N)nc(-c4cccnc4)nc3nc3c2c(C)nn3-c2ccccc2)cc1` was tested. Which growth did it give?
Answer: 74.6% (inactive)

Question: With `O[C@@H]1CO[C@H]2[C@@H]1OC[C@@H]2O` as the molecule, how does the growth read?
Answer: 96.3% (inactive)

Question: With `CCOC(=O)C(=O)/C(=C\c1ccc(Cl)cc1)C(=O)N1C(=S)NC(=O)C1CC(C)C` (centres undefined) as the molecule, how does the growth read?
Answer: 90% (inactive)

Question: How did the growth turn out when `CCc1ccccc1-n1c(N)c(C#N)c(-c2ccc(Cl)cc2)c(C#N)c1=O` was run?
Answer: 98.8% (inactive)

Question: Which growth does the source give for `N/C(=N\O)c1ncc(-c2ccc(C(F)(F)F)cc2)c(NC2CCCCCC2)n1` here?
Answer: -20.4% [100 µM] (active)

Question: How did the growth turn out when `O=c1cc(-c2ccccc2)oc2cc(OCc3cn(Cc4ccc(F)cc4)nn3)cc(O)c12` was run?
Answer: 53.9% [100 µM] (inactive)

Question: With `OCCN1CCN(CCO)CC1` as the molecule, how does the growth read?
Answer: 107% (inactive) and 103% (inactive) and 105% (inactive)

Question: Which growth does the source give for `O=C(O)c1ccc(=O)[nH]n1` here?
Answer: 123% (inactive)

Question: For `COc1cc(/C=N\NC(=O)CN2CCN(c3cc4c(cc3F)c(=O)c(C(=O)N/N=C/c3ccc(O)c(OC)c3)cn4C3CC3)CC2)ccc1O`, which growth is on record?
Answer: -37.8% (active)

Question: How did the growth turn out when `Cc1ccc(C[P+](c2ccccc2)(c2ccccc2)c2ccccc2)cc1` was run?
Answer: -12.9% (active)

Question: How did the growth turn out when `CCCCCCNC(=O)Oc1ccc(/C(=C(/C)c2ccc(Cl)cc2)c2ccc(OCCN3CCCC3)cc2)cc1` was run?
Answer: 62.6% (inactive)

Question: Which growth does the source give for `O=C(O)CC1=CCCCC1` here?
Answer: 102% (inactive)

Question: With `COc1cc(C2CC(c3cccc(Nc4ccncc4)c3)=NN2c2ccccc2)cc(OC)c1OC` (centres undefined) as the molecule, how does the growth read?
Answer: 25.8% (inactive)

Question: With `CCCCCCCC(=O)SCC/C=C/[C@@H]1CC(=O)NCc2nc(cs2)C2=N[C@@](C)(CS2)C(=O)N[C@@H](C(C)C)C(=O)N1` as the molecule, how does the growth read?
Answer: 40.7% (inactive)

Question: With `CCCCNC(=O)c1cc(NCc2cc(O)ccc2O)ccc1O` as the molecule, how does the growth read?
Answer: 93.6% (inactive)

Question: Which growth does the source give for `COc1ccc(-c2nc3c(N)c(CO)c(C)nc3o2)cc1` here?
Answer: 67.5% (inactive)

Question: With `NC(=O)n1c(=O)n(-c2cccc(C(F)(F)F)c2)c(=O)c2cc(-c3ccc(F)cc3F)ccc21` as the molecule, how does the growth read?
Answer: -8.88% (active)

Question: How did the growth turn out when `BrC/C=C/C[P+](c1ccccc1)(c1ccccc1)c1ccccc1` was run?
Answer: 3.78% (active)

Question: With `C=C1CCC2C3(C)COC(c4ccc(SC)cc4)OC3CCC2(C)C1C/C=C1/C(=O)OCC1O` (centres undefined) as the molecule, how does the growth read?
Answer: 77.4% (inactive)

Question: For `COc1ccc(C(=O)/C=C/c2c(C(F)(F)F)nc3sccn23)cc1OC`, which growth is on record?
Answer: -21.1% (active)

Question: How did the growth turn out when `Cc1ccc(/C=C/CC(=O)Nc2ccc(C(=O)Nc3ccc(F)cc3N)cc2)cn1` was run?
Answer: 53.5% (inactive)

Question: With `COc1ccc(CNc2nc3ccccc3c3c(=O)c4ccccc4sc23)cc1OC` as the molecule, how does the growth read?
Answer: 57.4% (inactive)

Question: `O=C(c1ccccc1)C1OC1C(=O)c1ccccc1` (centres undefined) was tested. Which growth did it give?
Answer: 0.0075% (active)

Question: Which growth does the source give for `COc1cc(/C=N/n2cnc3oc(-c4ccccc4)cc3c2=N)cc(CN2CCN(C)CC2)c1O` here?
Answer: 91.9% (inactive)

Question: `Cc1c(-c2nc3ccc(F)cc3c(=O)[nH]2)c2ccccc2n1C` was tested. Which growth did it give?
Answer: 6.2% (active)

Question: Which growth does the source give for `C=CCO[C@H]1CO[C@H]2[C@@H]1OC[C@@H]2Oc1ccc(Nc2ccnc(Nc3ccc(O[C@H]4CO[C@H]5[C@@H]4OC[C@@H]5OCC=C)c(Cl)c3)n2)cc1Cl` here?
Answer: -84.5% (active)

Question: Which growth does the source give for `N=C(N)c1ccc(-c2ccc(-c3ccccc3)s2)cc1F` here?
Answer: -78.4% (active)

Question: How did the growth turn out when `Cc1ccc(C2C3CC4CCCCC4N3[C@@]3(C(=O)Nc4cc(Cl)ccc43)C2C(=O)c2nc3ccccc3[nH]2)cc1` (some centres undefined) was run?
Answer: -10.9% (active)

Question: With `Cc1cc2c(-c3nc4ccccc4[nH]3)c(O)c(O)cc2c(O)c1-c1c(C)cc2c(-c3nc4ccccc4[nH]3)c(O)c(O)cc2c1O` as the molecule, how does the growth read?
Answer: -18.3% (active)

Question: With `CC(C)n1c2ccc(Br)cc2c2c3c(c4c5ccccc5ccc4c21)C(=O)NC3=O` as the molecule, how does the growth read?
Answer: 93.5% (inactive)

Question: How did the growth turn out when `O=C1CCC(N2C(=O)c3cccc(NCCOCCOCCNC(=O)c4cc5c(o4)C(=O)c4ccccc4C5=O)c3C2=O)C(=O)N1` (centres undefined) was run?
Answer: -41.6% (active)

Question: With `COc1cc(/C=C2\CN(S(=O)(=O)c3ccccc3)C/C(=C\c3cc(CN4CCCC4)c(O)c(OC)c3)C2=O)cc(CN2CCCC2)c1O` as the molecule, how does the growth read?
Answer: -32.1% (active)

Question: Which growth does the source give for `CCOc1cc(F)c([N+](=O)[O-])cc1[N+](=O)[O-]` here?
Answer: -35.2% (active)

Question: For `Cc1cc(O)c2c(c1)C1OC(=O)CCCCCN1C1=C2C(=O)c2cccc(OC3CC(O)C(O)C(C)O3)c2C1=O` (centres undefined), which growth is on record?
Answer: 58.3% (inactive)

Question: With `Cn1c(=O)c2[nH]c(SC/C(=N/O)c3ccc(Br)cc3)nc2n(C)c1=O` as the molecule, how does the growth read?
Answer: 47.1% (inactive)

Question: `COc1ccc(-c2ccnc3c(C#N)c(Nc4ccccc4)nn23)cc1OC` was tested. Which growth did it give?
Answer: 79.4% (inactive)

Question: `COc1ccc(/C=N/NC(=O)c2c(N)nn(C)c2Nc2ccccc2)cc1` was tested. Which growth did it give?
Answer: -1.26% (active)

Question: Which growth does the source give for `Cc1cc(Cc2cc(C)c(N)cc2N)c(N)cc1N` here?
Answer: 95.4% (inactive)
